Test results reported in PubChem BioAssay (NCATS).
Inconclusive results are not listed. Active and inactive are the calls of the source. Calls follow the shape of the dose curve; as a rule, active = well fitted cell-killing curve with a large enough effect; inconclusive = small, poorly fitted or top-dose-only effect, or effect the other way; inactive = flat fitted curve, though single readings scatter.

How the values were obtained:
Test in all cases: Primary qHTS to identify gynecologic anti-cancer compounds using libraries of approved drugs and bioactive compounds (AID 1345084); also: nearly all actives have a fitted effect of over 55% in size
[1] = system: C33A; details: Gynecologic cancer cell panel viability, ATPlite luminescence, 48 h; series mostly up to 57.5 µM
Outline: (§1)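 In this quantitative HTS, cell killing is estimated from loss of ATP-dependent luciferase light. Cells see five compound concentrations over a 48 h exposure.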

[2] = system: CAOV3; details: Gynecologic cancer cell panel viability, ATPlite luminescence, 48 h; series mostly up to 57.5 µM
Outline: as §1

[3] = system: CASKI; details: Gynecologic cancer cell panel viability, ATPlite luminescence, 48 h; series mostly up to 57.5 µM
Outline: as §1

[4] = system: Es-2; details: Gynecologic cancer cell panel viability, ATPlite luminescence, 48 h; series mostly up to 57.5 µM
Outline: as §1

[5] = system: HeLa; details: Gynecologic cancer cell panel viability, ATPlite luminescence, 48 h; series mostly up to 57.5 µM
Outline: as §1

[6] = system: Hek293T; details: Gynecologic cancer cell panel viability, ATPlite luminescence, 48 h, control line for the selectivity index; series mostly up to 57.5 µM
Outline: as §1

[7] = system: JEG-3; details: Gynecologic cancer cell panel viability, ATPlite luminescence, 48 h; series mostly up to 57.5 µM
Outline: as §1
% is scaled to controls: 0 for no effect and ±100 for the full control effect.

C=C1[C@H]2CC[C@]3(O)[C@@](CC[C@@H]4[C@](C)(C(=O)O)CCC[C@]43C)(C2)[C@H]1OC(=O)/C(C)=C\C
inactive: Potency [1] | Potency [2] | Potency [3] | Potency [4] | Potency [5] | Potency [6] | Potency [7]

CC(C)(O)CNc1nc(Nc2ccnc(C(F)(F)F)c2)nc(-c2cccc(C(F)(F)F)n2)n1
inactive: Potency [1] | Potency [2] | Potency [3] | Potency [4] | Potency [5] | Potency [6] | Potency [7]

C/C=C(\C)C(=O)OC[C@H]1O[C@H](O[C@H]2O[C@H](CO)[C@@H](OC(=O)/C(C)=C/C)[C@H](O)[C@H]2O[C@@H]2O[C@H](CO)[C@@H](O)[C@H](O)[C@H]2O)[C@H](O[C@@H]2O[C@H](CO)[C@@H](O)[C@H](O)[C@H]2O)[C@@H](O)[C@@H]1O
inactive: activity change, negative = cytotoxicity [1] 3.37% [at 11.6 µM] | activity change, negative = cytotoxicity [2] 17% [at 11.6 µM] | activity change, negative = cytotoxicity [3] 6.41% [at 11.6 µM] | activity change, negative = cytotoxicity [4] 10.5% [at 11.6 µM] | activity change, negative = cytotoxicity [5] 13.4% [at 11.6 µM] | activity change, negative = cytotoxicity [6] 8.94% [at 11.6 µM] | activity change, negative = cytotoxicity [7] 2.7% [at 11.6 µM]

CCNC(=O)[C@@H]1CCCN1C(=O)[C@H](CCCN=C(N)N)NC(=O)[C@H](CC(C)C)NC(=O)[C@@H](C)NC(=O)[C@H](Cc1ccc(O)cc1)NC(=O)[C@H](CO)NC(=O)[C@H](Cc1c[nH]c2ccccc12)NC(=O)[C@H](Cc1cnc[nH]1)NC(=O)[C@@H]1CCC(=O)N1
inactive: Potency [1] | Potency [2] | Potency [3] | Potency [4] | Potency [5] | Potency [6] | Potency [7]

CC(=O)Oc1cc2c(s1)CCN([C@H](C(=O)C1CC1)c1ccccc1F)C2
inactive: Potency [1] | Potency [2] | Potency [3] | Potency [4] | Potency [5] | Potency [6] | Potency [7]

C=CC1(C)C=C2C(=O)CC3C(C)(C)CCCC3(C(=O)O)C2(O)CC1 (centres undefined)
inactive: Potency [1] | Potency [2] | Potency [3] | Potency [4] | Potency [5] | Potency [6] | Potency [7]

C=C1CC/C=C(/CO)C(=O)C[C@@H]2[C@@H]1CC2(C)C
inactive: Potency [1] | Potency [2] | Potency [3] | Potency [4] | Potency [5] | Potency [6] | Potency [7]

C[C@@H]1CC[C@H]2C(C)(C)[C@H](O)[C@H](O)C[C@]2(C)[C@@]12Cc1c(O)cc3c(c1O2)CNC3=O
inactive: Potency [1] | Potency [2] | Potency [3] | Potency [4] | Potency [5] | Potency [6] | Potency [7]

CC1(C)CC[C@]2(C(=O)O)CC[C@]3(C)C(=CCC4[C@@]5(C)C[C@@H](O)[C@H](O)C(C)(C)C5CC[C@]43C)[C@@H]2[C@@H]1O (some centres undefined)
inactive: Potency [1] | Potency [2] | Potency [3] | Potency [4] | Potency [5] | Potency [6] | Potency [7]

CC(=O)OCCC(C)CCC1C(C)(O)CCC2C(C)(C)CCCC21C (centres undefined)
inactive: Potency [1] | Potency [2] | Potency [3] | Potency [4] | Potency [5] | Potency [6] | Potency [7]

CC1(C)CC[C@]2(C(=O)O)CC[C@]3(C)C(=CCC4[C@@]5(C)CCC(O[C@@H]6OC[C@H](O)[C@H](O)[C@H]6O[C@@H]6O[C@H](CO)[C@@H](O)[C@H](O)[C@H]6O)[C@@](C)(CO)C5CC[C@]43C)[C@@H]2C1 (some centres undefined)
inactive: Potency [1] | Potency [2] | Potency [3] | Potency [4] | Potency [5] | Potency [6] | Potency [7]

C[C@@H]1O[C@@H](O[C@H]2[C@H](O)[C@@H](C(=O)O)O[C@@H](O[C@H]3CC[C@@]4(C)C(CC[C@]5(C)C4CC=C4C6CC(C)(C)CC[C@]6(C(=O)O)CC[C@]45C)C3(C)C)[C@@H]2O[C@@H]2O[C@H](CO)[C@@H](O)[C@H](O)[C@H]2O)[C@H](O)[C@H](O)[C@H]1O (some centres undefined)
inactive: activity change, negative = cytotoxicity [1] 0.0448% [at 11.6 µM] | activity change, negative = cytotoxicity [2] 1.71% [at 11.6 µM] | activity change, negative = cytotoxicity [3] -2.17% [at 11.6 µM] | activity change, negative = cytotoxicity [4] 0.67% [at 11.6 µM] | activity change, negative = cytotoxicity [5] 6.77% [at 11.6 µM] | activity change, negative = cytotoxicity [6] -9.05% [at 11.6 µM] | activity change, negative = cytotoxicity [7] -1.5% [at 11.6 µM]

COCC(=O)N1CCc2cc(-c3csc(NC(=O)c4cc(OC)cc(OC)c4)n3)ccc21
inactive: Potency [1] | Potency [2] | Potency [3] | Potency [4] | Potency [5] | Potency [6] | Potency [7]

COc1cc(C/C(=C/NC(C)=O)N(CC(=O)Cc2ccccc2)C(C)=O)cc2c1OCO2
inactive: Potency [1] | Potency [2] | Potency [3] | Potency [4] | Potency [5] | Potency [6] | Potency [7]

O=C(O)c1n[nH]c2c1C[C@H]1C[C@@H]21
inactive: Potency [1] | Potency [2] | Potency [3] | Potency [4] | Potency [5] | Potency [6] | Potency [7]

CO[C@H]1C=C2C(CC[C@H](O[C@@H]3O[C@H](CO)[C@@H](O)[C@@H](O)[C@H]3O)C2(C)C)[C@]2(C)CC[C@]3(C)C([C@H](C)C(O)C(C=C(C)C)O[C@@H]4O[C@H](CO)[C@@H](O)[C@@H](O)[C@H]4O)CC[C@@]3(C)C12 (some centres undefined)
inactive: activity change, negative = cytotoxicity [1] -3.11% [at 11.6 µM] | activity change, negative = cytotoxicity [2] 7.91% [at 11.6 µM] | activity change, negative = cytotoxicity [3] -4.92% [at 11.6 µM] | activity change, negative = cytotoxicity [4] 2.74% [at 11.6 µM] | activity change, negative = cytotoxicity [5] 0.609% [at 11.6 µM] | activity change, negative = cytotoxicity [6] 12.3% [at 11.6 µM] | activity change, negative = cytotoxicity [7] -6.82% [at 11.6 µM]

CCOc1ccc(-c2ccc(Cn3c(CC(C)(C)C(=O)O)c(SC(C)(C)C)c4cc(OCc5ccc(C)cn5)ccc43)cc2)cn1
inactive: Potency [1] | Potency [2] | Potency [3] | Potency [4] | Potency [5] | Potency [6] | Potency [7]

COc1cc(C2OCC3C(c4ccc(OC5OC(CO)C(O)C(O)C5O)c(OC)c4)OCC23)ccc1O (centres undefined)
inactive: Potency [1] | Potency [2] | Potency [3] | Potency [4] | Potency [5] | Potency [6] | Potency [7]

O=C1NC(=Nc2ccccc2F)S/C1=C\c1ccc(C(=O)O)cc1
inactive: Potency [1] | Potency [2] | Potency [4] | Potency [5] | Potency [6] | Potency [7]

C=C1C2=CC(O)C(C)C1(C)CC/C(C)=C/CCC1(C)OC1C2=O (centres undefined)
inactive: Potency [1] | Potency [2] | Potency [3] | Potency [4] | Potency [5] | Potency [6] | Potency [7]
